# From PubChem BioAssay (NCI)
# About 83,000 compounds went through this panel and 20% of them were active in at least one assay; those are over-represented in the sample as a whole.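 Negative percent growth values reflect cell death: -40 means 40% of the cells present at the start died, and -100 means all died.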 Values without a mark were called inactive. The source made the active and inactive calls. The calls were made as follows: active = growth percent below 10; inactive = the rest.
# Columns and labels:
# Assay in all cases: NCI-60 one-dose screen, 48 h (100 = growth as untreated, 0 = no growth, -100 = all killed)
# Conditions in all cases: 10 µM unless noted
# DU-145 prostate = system: DU-145 prostate
# K-562 leukemia = system: K-562 leukemia
# MALME-3M melanoma = system: MALME-3M melanoma
# MDA-MB-231 breast = system: MDA-MB-231 breast
# RXF 393 renal = system: RXF 393 renal
# SF-268 CNS = system: SF-268 CNS
# SF-295 CNS = system: SF-295 CNS
# SF-539 CNS = system: SF-539 CNS
# UACC-257 melanoma = system: UACC-257 melanoma
# M14 melanoma = system: M14 melanoma
# HCT-15 colon = system: HCT-15 colon
# HT29 colon = system: HT29 colon
# SNB-75 CNS = system: SNB-75 CNS
# SNB-19 CNS = system: SNB-19 CNS
# U251 CNS = system: U251 CNS
# PC-3 prostate = system: PC-3 prostate
# SK-MEL-5 melanoma = system: SK-MEL-5 melanoma
# UACC-62 melanoma = system: UACC-62 melanoma
# LOX IMVI melanoma = system: LOX IMVI melanoma
# SK-MEL-28 melanoma = system: SK-MEL-28 melanoma
Compound,growth (DU-145 prostate),growth (K-562 leukemia),growth (MALME-3M melanoma),growth (MDA-MB-231 breast),growth (RXF 393 renal),growth (SF-268 CNS),growth (SF-295 CNS),growth (SF-539 CNS),growth (UACC-257 melanoma),growth (M14 melanoma),growth (HCT-15 colon),growth (HT29 colon),growth (SNB-75 CNS),growth (SNB-19 CNS),growth (U251 CNS),growth (PC-3 prostate),growth (SK-MEL-5 melanoma),growth (UACC-62 melanoma),growth (LOX IMVI melanoma),growth (SK-MEL-28 melanoma)
Cc1cc2c(cc1-c1ccnc(/C=C/C(=O)O)c1)C(C)(C)CCC2(C)C,105%,85.5%,64.8%,75.5%,79.4%,86.6%,88.6%,78.2%,87.4%,78.2%,86.1%,97.9%,80.3%,90.7%,84.1%,86.8%,67.9%,72.2%,46.9%,92.9%
C[C@]12CCc3sc(Nc4ccc(F)cc4)nc3C1=CC[C@@H]1[C@@H]2CC[C@]2(C)C(=O)CC[C@@H]12,19.3%,5.92% (active),78.7%,84.4%,13.2%,69.3%,28.7%,54.4%,85.9%,90%,32.2%,35.5%,66.7%,67.4%,47.2%,64.3%,71.3%,69.6%,56.6%,46.5%
COC1C(O)CC(OC2CC(Oc3cc4cc5c(c(O)c4c(O)c3C)C(=O)[C@@H](OC3CC(OC4CC(OC6CC(C)(O)C(OC(C)=O)C(C)O6)C(O)C(C)O4)C(O)C(C)O3)[C@H]([C@H](OC)C(=O)[C@@H](O)[C@@H](C)O)C5)OC(C)C2OC(C)=O)OC1C (some centres not stated),-18.3% (active),-14.9% (active),-91.6% (active),-8.36% (active),-49.6% (active),-10.5% (active),-16.2% (active),-73.9% (active),-31.7% (active),-86.3% (active),1.5% (active),-23.2% (active),-61.8% (active),5.7% (active),4.79% (active),-11.5% (active),-93.8% (active),-83% (active),3.81% (active),–
[N-]=[N+]=CC(=O)CCC(=O)C=[N+]=[N-],127%,83.9%,96.3%,103%,124%,121%,106%,88.3%,137%,102%,111%,107%,96.6%,99.6%,100%,86%,116%,96.5%,94.9%,–
CC[C@H](C)[C@H](NC(=O)CN(C)C)C(=O)N(C)[C@H](C[C@@H](OC(C)=O)c1nc(C(=O)NC23CC(C(=O)OC)(C2)C3)cs1)C(C)C,9.21% (active),9.47% (active),50.9%,1.51% (active),8.43% (active),21.8%,13.8%,-8.6% (active),46.8%,-8.54% (active),21.6%,-1.6% (active),45.1%,41.5%,13.5%,25.8%,12.6%,24.4%,19.7%,–
C[N+]1(CC#CC[N+]2(C)CCCC2)CCCC1,106%,106%,99%,102%,103%,95.9%,98.6%,105%,105%,103%,103%,101%,88.4%,104%,107%,92.7%,101%,99.9%,93.6%,111%
